An excerpt weighted towards active compounds, which were near 17% of everything screened.
DT40 TDP1 no CPT: qHTS for Inhibitors of human tyrosyl-DNA phosphodiesterase 1 (TDP1): qHTS in cells in absence of CPT. DT40 Tdp1-/- hTDP1 cells, no CPT, ATP luminescence, 48 h. Potency, µM (highest dose often 46.2 µM), for inactives: at the top dose activity change, negative = growth inhibition, actives largely listed as inhibitors. actives 15% (n = 420,000); note: % is set by controls: 0 for no effect and ±100 for the full control effect; nearly all actives have a fitted effect of over 55% in size
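Chicken DT40 Tdp1-/- cells stably complemented with human TDP1 were seeded at 400 cells/well with DMSO in place of 20 nM camptothecin. After compound pinning, cells grew at least 48 hr at 37 °C; viability read by CellTiter-Glo luminescence.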
HT1080 IDH1KD tx: qHTS for induction of synthetic lethality in tumor cells producing 2HG: qHTS for the HT-1080-IDH1KD cell line | HT-1080 IDH1 knockdown viability, ATP luminescence, 48 h | Potency, µM (titrated, usually from 46.1 µM), for inactives: at the highest dose activity, negative = toxicity, hits mostly cytotoxic | actives 2% (n = 360,000);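 note: 0% = DMSO wells and -100% = cell-free medium wells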
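Viability of IDH1-knockdown HT-1080 fibrosarcoma cells was assessed by CellTiter-Glo after 48 h at 37 °C with titrated compound; concentration-effect curves were classified by fit quality and response size.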
TDP1 cell CPT: qHTS for Inhibitors of human tyrosyl-DNA phosphodiesterase 1 (TDP1): qHTS in cells in presence of CPT. AID 686979, 2013. Potency, µM (titrated, usually from 46.2 µM), for inactives: at the top dose activity change, negative = growth inhibition, actives largely listed as inhibitors. chicken DT40 Tdp1-/-;hTDP1 cells + 20 nM CPT, ATP luminescence, 48 h. actives 12% (n = 420,000); note: % is set by controls: 0 for no effect and ±100 for the full control effect; nearly all actives have a fitted effect of over 55% in size
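Chicken DT40 Tdp1-/- cells stably complemented with human TDP1 were seeded at 400 cells/well in medium containing 20 nM camptothecin, exposed to pin-transferred compounds, and grown at 37 °C for at least 48 hr. Viability was read as ATP luminescence.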
TGFb inhibitor: qHTS for Inhibitors of TGF-b | HepG2 CAGA-GFP TGF-b/SMAD3 reporter, GFP fluorescence, 18 h; TGF-beta stimulated, 500 pg/mL final | Potency, µM (highest dose often 46.1 µM), for the others: at the highest dose activity, negative = inhibition, usual class: inhibitors | actives 1.2% (n = 410,000); note: % is set by controls: 0 for no effect and ±100 for the full control effect; nearly all actives have a fitted effect of over 65% in size
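TGF-beta reporter screen: HEPG2 CAGA-GFP, 1% FBS, 500 pg/mL TGF-beta final, 18 h; per-cell GFP summed per well; curves fitted and categorized by class.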
HepG2 viability: qHTS for Inhibitors of TGF-b: Cytotox Counterscreen. HepG2 CAGA-GFP viability, ATP luminescence, 18 h. Potency, µM (highest dose often 46.1 µM), for the others: top-dose activity change, negative = cytotoxicity, hits mostly cytotoxic. actives 0.76% (n = 410,000)
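HepG2 CAGA-GFP cells (1000/well, DMEM with 1% FBS) received compound, then TGF-beta at 500 pg/mL final, and were incubated 18 hours at 37 degrees C. Viability was read by CellTiter-Glo luminescence. Media-only wells were set as complete cell-killing and DMSO as no toxicity.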
HT1080NT lethal: qHTS for induction of synthetic lethality in tumor cells producing 2HG: qHTS for the HT-1080-NT fibrosarcoma cell line; HT-1080-NT fibrosarcoma viability, CellTiter-Glo ATP luminescence, 48 h; AID 686970, 2013; actives 1.6% (n = 360,000); Potency, µM (titrated, usually from 46.1 µM), inactives show at the highest dose activity, negative = less viability, usual class: cytotoxic;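 note: NT is the 2HG producing partner of a matched IDH1 knockdown line; 0% = DMSO-treated cells and -100% = media-only wells without cells; nearly all actives have a fitted effect of over 55% in size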
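HT-1080-NT fibrosarcoma cells (2HG-overproducing), 750 cells/well in RPMI with 5% FBS, dosed after 2 h and incubated 48 h at 37C. CellTiter-Glo luminescence normalized to DMSO and no-cell wells; concentration-response curves fitted and classed.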
* marks the source's active call; other numbers are inactive results; ? = inconclusive; . = not tested or not shown. Calls come from the whole dose curve; as a rule, active = well fitted curve in the direction sought with a large enough effect; inconclusive = small, poorly fitted or top-dose-only effect, or another doubt; inactive = no such curve, though single readings can be large; an effect the other way counts as inactive or inconclusive. Potency is the fitted concentration of half-maximal effect.

SMILES | DT40 TDP1 no CPT | HT1080 IDH1KD tx | TDP1 cell CPT | TGFb inhibitor | HepG2 viability | HT1080NT lethal
CCCNC(=O)N1CCN(c2nc(C(C)C)c3c(c2C#N)CC(C)(C)OC3)CC1 | -63% | -13% | 29µM* | 4% | -17% | -6%
O=C(COc1ccccc1)NCC(c1cccs1)S(=O)(=O)c1ccc(Cl)cc1 (centres undefined) | 23µM* | . | ? | -26% | -20% | .
O=[N+]([O-])c1ccc(COc2cccc(CN3CCCCC3)c2)cc1 | 16µM* | 2% | ? | 28% | -6% | -1%
CCC(=O)OCC(=O)C1(OC(=O)CC)C(C)CC2C3C(Cl)CC4=CC(=O)C=C[C@@]4(C)C3C(O)C[C@@]21C (some centres undefined) | -1% | . | -11% | . | . | .
CC1(C(=O)Nc2ccc3c(c2)OCCO3)CCN1C(=O)c1ccccc1CCc1ccccc1 (centres undefined) | ? | 0% | 29µM* | 6% | -2% | 10%
O=C(NC1CC1)c1sc2cc(Cl)ccc2c1Cl | 12µM* | 6% | ? | -2% | -23% | 7%
COc1cccc(OCCCCN2CCCCC2)c1 | -19% | -14% | -4% | -10% | -3% | -4%
Cc1sc2ncn(CC(=O)N(C)c3ccc(C(C)C)cc3)c(=O)c2c1S(=O)(=O)N1CCC(C)CC1 | 23µM* | . | 23µM* | 1% | -18% | .
CCOc1ccc(/C=C/C(=O)c2cc(Br)ccc(=O)c2O)cc1 | 3.7µM* | 23µM* | 4.6µM* | 7.9µM* | -55% | ?
CCOc1ccc(C(=O)N2CCN(c3ncccn3)CC2)cc1 | -13% | 5% | 6% | 0% | 139% | 5%
O=C(CSc1nc2c([nH]c3ccccc32)c(=O)n1-c1ccc(Cl)cc1)N1CCc2ccccc21 | 14% | . | -3% | 4% | -9% | .
Nc1nc2c(nnn2C2CC(O)C(CO)O2)c(=O)[nH]1 (centres undefined) | ? | 5.2µM* | 29µM* | ? | -25% | ?
COc1ccc(S(=O)(=O)Nc2ccc3c(c2)C(=O)N([C@H](C)CO)C[C@H](C)[C@@H](CN(C)C(=O)Nc2ccc(F)cc2)OCCCC[C@H](C)O3)cc1 | 23µM* | -11% | ? | -3% | -21% | -17%
COc1ccc(/C=C(\NC(=O)c2ccc([N+](=O)[O-])cc2)C(=O)NCCCN2CCOCC2)cc1 | -15% | 0% | -4% | 3% | -4% | -1%
Cc1ccc2c(c1)N(C(=O)N1CCC(C(=O)NCCc3ccccc3)CC1)CC(C)O2 (centres undefined) | ? | . | ? | ? | -33% | .
COc1ccc(-c2ccccc2)cc1NC(=O)C1(C)CCN1C(=O)C(C)C (centres undefined) | -52% | 12% | ? | -7% | -2% | -10%
Cc1ccc(Nc2c(-c3ccc(C)s3)nc3cccc(C)n23)cc1 | 13µM* | -20% | 13µM* | . | . | -18%
O=C(CSCC(=O)NN=Cc1ccccc1O)NN=Cc1ccccc1O | 5.8µM* | 21µM* | 5.8µM* | -21% | -10% | ?
Cc1onc(-c2ccccc2)c1C(=O)N1CCN(c2ccccc2F)CC1 | ? | -9% | ? | 33% | -12% | -4%
Cc1ccccc1CN1CCN(S(=O)(=O)c2ccc(Cl)s2)CC1 | ? | -17% | 23µM* | ? | 2% | -13%
CS(=O)(=O)N(Cc1ccc(F)cc1)Cc1nc2ccccc2c(=O)[nH]1 | 2% | 6% | 3% | -8% | 6% | 0%
CC(C)(C)c1ccc2c(c1)OC(C(=O)N/N=C\c1ccc[nH]1)CO2 (centres undefined) | ? | 3.7µM* | ? | -7% | -29% | ?
CCc1ccc(NC(=O)CCn2nc(-c3ccccc3OC)c3c(C)cc(C)nc32)cc1 | 21µM* | . | ? | ? | -64% | .
Cc1cccc(Nc2nc(NCCCN3CCOCC3)nc(N)c2[N+](=O)[O-])c1 | 15µM* | -2% | 16µM* | ? | -21% | -8%
CCOc1ccccc1N(C)C(=O)c1c2c(nc3ccccc13)C(=O)N(C1CCCCC1)C2 | ? | . | 16µM* | 3% | -33% | .
SMILES | DT40 TDP1 no CPT | HT1080 IDH1KD tx | TDP1 cell CPT | TGFb inhibitor | HepG2 viability | HT1080NT lethal
COc1ccc(C(=O)NNC(=S)NC(=O)C(C)(C)C)cc1 | 7.3µM* | ? | 6.5µM* | 5% | 14% | -28%
Cc1ccc(S(=O)(=O)Oc2ccc(C3C4=C(CCCC4=O)N(CCC(=O)O)C4=C3C(=O)CCC4)cc2Cl)cc1 | -21% | -6% | -6% | 10% | -15% | 0%
COc1ccc(C(=O)C2CCCN(C(=O)C3=CCCC3)C2)c(C)c1 (centres undefined) | 23µM* | -10% | ? | ? | -12% | -4%
O=C1C(Cc2ccccc2)Nc2ncnc(N3CCN(c4ccccc4)CC3)c2N1Cc1ccc(Cl)cc1 (centres undefined) | 18µM* | -8% | ? | -2% | -13% | -10%
O=C(Cc1ccc(F)cc1)NCCc1csc2nc(-c3ccc(Cl)cc3)nn12 | 21µM* | . | ? | ? | -16% | .
COCC(C)NC(=S)Nc1ccccc1[N+](=O)[O-] (centres undefined) | -8% | -6% | -27% | -10% | 1% | -1%
COc1ccc(-c2nc(/C=C3\C(C)=Nc4ccccc43)c(O)o2)cc1 | 12µM* | 14% | 6.5µM* | 6% | -5% | -2%
CCc1c(C2(O)CCCCC2)[nH]c2c(C(=O)OC)cc(Cl)cc12 | ? | ? | ? | ? | -55% | ?
CCS(=O)(=O)N1CCC(C(=O)Oc2ccc(C)c(C)c2)CC1 | 7% | 3% | -3% | 20% | 10% | 3%
COc1ccc(NC(=O)C2CC23CCN(Cc2cccc4ncccc24)CC3)cc1Cl (centres undefined) | ? | . | -29% | . | . | .
Cc1cccc(C)c1N1CCN(C(c2cc3ccccc3o2)c2nnnn2C(C)(C)C)CC1 (centres undefined) | ? | ? | 15µM* | . | . | 4%
COc1ccc(/C=C/C(=O)N2CCC(c3nc4ccccc4o3)CC2)cc1 | ? | . | ? | 0% | -18% | .
OCCNc1ncnc2ccc(Br)cc12 | 6.5µM* | -15% | ? | 2% | -7% | -10%

Bioassay records deposited in PubChem by National Center for Advancing Translational Sciences (NCATS).
